The results in this text go back to ChEMBL document CHEMBL4296182, “CO-ADD screening of NIH NCI Diversity Set V”.

For part of these data: Entries with a potency or affinity are not part of this list.

One assay deals with Staphylococcus aureus. Kind of assay: Antibacterial activity against Staphylococcus aureus MRSA ATCC 43300 (CO-ADD:GP_020); MIC in CAMBH media using NBS plates, by Resazurin F(560/590). The assay is classed as functional. The conditions noted are these: Concentration 20 uM, ASSAY_TEST Inhibition of Bacterial Growth, detection method Resazurin, Fluorescence (ex560/em590), MEDIA CAMHB, plate type 384well, CORNING #3640, time 18 hr. For orientation: Resazurin is reduced to fluorescent resorufin, in cell work by metabolically active cells.

The test system of the next assay is Acinetobacter baumannii. The assay can be described thus: Antibacterial activity against Acinetobacter baumannii ATCC 19606 (CO-ADD:GN_034); MIC in CAMBH media using NBS plates, by Resazurin F(560/590). The class given is functional. The conditions noted are these: Concentration 20 uM, ASSAY_TEST Inhibition of Bacterial Growth, detection method Resazurin, Fluorescence (ex560/em590), MEDIA CAMHB, plate type 384well, CORNING #3640, time 18 hr.

For another assay, the system named is Escherichia coli. The assay can be described thus: Antibacterial activity against Escherichia coli ATCC 25922 (CO-ADD:GN_001); MIC in CAMBH media using NBS plates, by Resazurin F(560/590). The class given is functional. The conditions noted are these: Concentration 20 uM, ASSAY_TEST Inhibition of Bacterial Growth, detection method Resazurin, Fluorescence (ex560/em590), MEDIA CAMHB, plate type 384well, CORNING #3640, time 18 hr.

For another assay, the system named is Klebsiella pneumoniae. The conditions noted are these: Concentration 20 uM; ASSAY_TEST Inhibition of Bacterial Growth; detection method Absorption (OD600); MEDIA CAMHB; plate type 384well; NBS; CORNING #3640; time 18 hr.
The next assay deals with Candida albicans. The conditions noted are these: 20 µM.
A further assay has as its system Cryptococcus neoformans. The conditions noted are these: Concentration 20 uM; ASSAY_TEST Inhibition of Fungal Growth; detection method Resazurin; Absorption (OD600-OD570); plate type 384well; NBS; CORNING #3640.

With `CN1CCN(c2nc(N)cc(O)n2)CC1`, the Inhibition – broadly, the drop in the measured response relative to a control, in per cent – with Staphylococcus aureus was -8.8%; in the assay with Acinetobacter baumannii it was 13.73%; in the assay on Escherichia coli, 3.5%; in the assay on Klebsiella pneumoniae, 7.87%; in the assay with Candida albicans, 7.43%; in the assay with Cryptococcus neoformans, -4.09%.
In the case of `Cc1c(C(=O)c2ccccc2)c2ccccc2n1C`, the Inhibition with Staphylococcus aureus is 14.29%; in the assay with Acinetobacter baumannii, -0.59%; in the assay with Escherichia coli it was 13.79%; in the assay with Klebsiella pneumoniae it was 4.42%; with Candida albicans, 1.53%; in the assay on Cryptococcus neoformans, -16.28%.
In the case of `CC(=O)O.CCC(N)Cc1c[nH]c2ccccc12` (stereo not drawn) [ETRYPTAMINE ACETATE], the Inhibition was 10.71% with Staphylococcus aureus; -7.1% in the assay on Acinetobacter baumannii; 6.98% with Escherichia coli; 14.32% with Klebsiella pneumoniae; 2.48% in the assay on Candida albicans; -7.72% in the assay with Cryptococcus neoformans.
On to `O=C(CF)N(O)c1ccc(/C=C/c2ccccc2)cc1`, for which the Inhibition with Staphylococcus aureus is -10.86%; in the assay on Acinetobacter baumannii, -11.91%; with Escherichia coli, 10.97%; with Klebsiella pneumoniae, 1.67%; in the assay on Candida albicans, 12.6%; in the assay on Cryptococcus neoformans, -7.92%.
Regarding `NN=C1C(Cl)=C(Cl)C(Cl)=C1Cl`, the Inhibition with Staphylococcus aureus was -27.05%; in the assay with Acinetobacter baumannii it was -7.11%; in the assay with Escherichia coli it was -15.84%; in the assay with Klebsiella pneumoniae it was 1.32%; in the assay on Candida albicans, 38.7%; in the assay with Cryptococcus neoformans, 5.21%.
Take `CN(C)P(=O)(N(C)C)N1CC1`: the Inhibition in the assay with Staphylococcus aureus is 13.5%; in the assay on Acinetobacter baumannii it was -2.37%; in the assay with Escherichia coli it was 15.32%; in the assay with Klebsiella pneumoniae, 12.98%; in the assay with Candida albicans, -1.16%; with Cryptococcus neoformans it was -11.15%.
`C[C@H]1CC[C@@]2(C)[C@@H](CC[C@@H]3[C@@H]2CC[C@]2(C)[C@@H](O)CC[C@@H]32)C1`: the Inhibition in the assay on Staphylococcus aureus is 19.61%; with Acinetobacter baumannii, 5.34%; in the assay on Escherichia coli it was 2.81%; in the assay with Klebsiella pneumoniae, 23.84%; in the assay with Candida albicans it was 9.51%; in the assay on Cryptococcus neoformans, -1.26%.
Regarding `Cc1ccc2cc3c(ccc4ccccc43)c3c2c1CC3` [3-METHYLCHOLANTHRENE], the Inhibition was 32.91% in the assay on Staphylococcus aureus; -6.45% with Acinetobacter baumannii; 10.1% with Escherichia coli; -1.21% in the assay with Klebsiella pneumoniae; 1.03% in the assay on Candida albicans; 3.35% in the assay on Cryptococcus neoformans.
Consider `O=c1cccc2n1C[C@H]1CNC[C@H]2C1`, for which the Inhibition with Staphylococcus aureus was 0.43%; in the assay on Acinetobacter baumannii, -9.28%; in the assay on Escherichia coli, 4.51%; in the assay on Klebsiella pneumoniae, 2.72%; in the assay on Candida albicans it was 0.25%; in the assay with Cryptococcus neoformans, -10.24%.
On to `CCC1CN1P(=O)(Oc1ccc(Cl)cc1)N1CC1CC` (stereo not drawn), for which the Inhibition in the assay with Staphylococcus aureus was 5.27%; in the assay with Acinetobacter baumannii, -3.62%; in the assay with Escherichia coli it was 11.85%; in the assay with Klebsiella pneumoniae, 2.63%; in the assay on Candida albicans, 4.31%; in the assay with Cryptococcus neoformans it was -4.87%.
`CC(=O)OC1CCC2(C)C(CCC3C2CC(=O)C2(C)C3CC(N3CC3)C2C(C)=O)C1` (stereo not drawn): the Inhibition is -6.66% with Staphylococcus aureus; -5.39% in the assay with Acinetobacter baumannii; 9.74% in the assay on Escherichia coli; 4.84% in the assay on Klebsiella pneumoniae; -0.96% with Candida albicans; -1.15% with Cryptococcus neoformans.
Take `CN1CCC(c2c[nH]c3ccccc23)C1` (stereo not drawn): the Inhibition is 10.13% with Staphylococcus aureus; 1.97% with Acinetobacter baumannii; -8.69% with Escherichia coli; 8.23% with Klebsiella pneumoniae; 0.53% with Candida albicans; 10.07% in the assay on Cryptococcus neoformans.
Regarding `CNC(=O)Oc1c(O)ccnc1C`, the Inhibition is 3.2% in the assay with Staphylococcus aureus; -15.53% in the assay with Acinetobacter baumannii; 4.87% in the assay with Escherichia coli; 2.24% with Klebsiella pneumoniae; 5.45% with Candida albicans; -9.19% in the assay with Cryptococcus neoformans.
On to `O=C1C[C@@H]2OCC=C3C[N+]4([O-])CC[C@]56c7ccccc7N1[C@H]5[C@H]2[C@H]3C[C@@H]64` (stereo partly drawn), for which the Inhibition in the assay on Staphylococcus aureus was -3.57%; with Acinetobacter baumannii, -14.45%; with Escherichia coli, 1.56%; with Klebsiella pneumoniae it was 13.5%; with Candida albicans, 3.06%; with Cryptococcus neoformans, -6.02%.
In the case of `CC12CCC3C(CCC4Cc5[nH]c6ccccc6c5CC43C)C1CCC2O` (stereo not drawn), the Inhibition with Staphylococcus aureus is -0.19%; in the assay with Acinetobacter baumannii it was -0.61%; in the assay on Escherichia coli, 16.15%; with Klebsiella pneumoniae it was 10.81%; in the assay on Candida albicans it was -1.61%; with Cryptococcus neoformans it was -15.22%.
Take `CN1CCC2(O)OCCCC2C1` (stereo not drawn): the Inhibition is 3.54% with Staphylococcus aureus; -13.99% in the assay on Acinetobacter baumannii; 3.03% in the assay with Escherichia coli; 26.78% in the assay with Klebsiella pneumoniae; 1.09% in the assay on Candida albicans; 3.57% in the assay on Cryptococcus neoformans.
Turning to `O=[As](O)(O)c1ccc(/N=N/c2ccc(O)cc2)cc1`, the Inhibition in the assay on Staphylococcus aureus is -11.42%; with Acinetobacter baumannii, -13.35%; in the assay on Escherichia coli, 0.89%; with Klebsiella pneumoniae, 15.09%; with Candida albicans, 7.76%; with Cryptococcus neoformans, -3.57%.
Turning to `O=[N+]([O-])c1cc(-c2ccc([As](=O)(O)O)cc2)ccc1[As](=O)(O)O`, the Inhibition in the assay with Staphylococcus aureus was 16.49%; in the assay on Acinetobacter baumannii, -5.02%; with Escherichia coli it was 9.73%; with Klebsiella pneumoniae, 17.36%; in the assay on Candida albicans, 0.95%; in the assay with Cryptococcus neoformans, -9.04%.
Turning to `Cc1ncc([N+](=O)[O-])n1CCOC(N)=O` [BAMNIDAZOLE], the Inhibition is 2.14% in the assay on Staphylococcus aureus; -5.43% with Acinetobacter baumannii; 15.41% in the assay on Escherichia coli; 2.21% in the assay on Klebsiella pneumoniae; 2.39% in the assay with Candida albicans; 7.78% in the assay on Cryptococcus neoformans.
Turning to `CC(C)CC(NC=O)C(=O)O.COc1cc2c(cc1OC)C13CCN4CC5=CCOC6CC(=O)N2C1C6C5CC43` (stereo not drawn), the Inhibition is 7.19% with Staphylococcus aureus; -2.08% with Acinetobacter baumannii; 1.33% in the assay with Escherichia coli; 12.71% in the assay with Klebsiella pneumoniae; -1.26% with Candida albicans; -3.45% in the assay with Cryptococcus neoformans.
On to `O=C(O)CCCC[C@@H]1SC[C@@H]2NC(=O)N[C@@H]21` [BIOTIN], for which the Inhibition with Staphylococcus aureus is 10.18%; in the assay on Acinetobacter baumannii, -16.1%; in the assay with Escherichia coli, 8.51%; in the assay with Klebsiella pneumoniae it was 5.79%; in the assay with Candida albicans it was 1.63%; in the assay with Cryptococcus neoformans, -9.23%.
For the compound `CCC(CO)NC(=O)C1C=C2c3cccc4[nH]cc(c34)CC2N(C)C1` (stereo not drawn), the Inhibition was 1.02% with Staphylococcus aureus; 14.09% in the assay with Acinetobacter baumannii; -11.63% in the assay on Escherichia coli; 10.28% in the assay on Klebsiella pneumoniae; -0.04% with Candida albicans; 5.57% with Cryptococcus neoformans.
For the compound `CN1CCN(c2nc(N)c(Br)c(Cl)n2)CC1`, the Inhibition is 8.04% in the assay on Staphylococcus aureus; 10.68% with Acinetobacter baumannii; 2.4% with Escherichia coli; 16.05% with Klebsiella pneumoniae; 2.84% in the assay with Candida albicans; -7.43% with Cryptococcus neoformans.
